# Active and inactive are the calls of the source.
# What was measured:
# Albumin (Bos taurus) = Albumin (Bos taurus) (UniProt P02769); test: compounds binding labelled BSA control protein – biochemical, small-molecule microarray, Alexa647 label, 635/667 nm fluorescence, artefact control for SMM control protein annotation, profiling panel (AID 1118); details: BSA-A647 binding, fluorescence 635 nm, higher = more signal;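 further: score merges 667 nm emission intensity and signal-to-noise per printed compound spot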
# Albumin (Bos taurus), sequence (P02769 whole entry, looked up): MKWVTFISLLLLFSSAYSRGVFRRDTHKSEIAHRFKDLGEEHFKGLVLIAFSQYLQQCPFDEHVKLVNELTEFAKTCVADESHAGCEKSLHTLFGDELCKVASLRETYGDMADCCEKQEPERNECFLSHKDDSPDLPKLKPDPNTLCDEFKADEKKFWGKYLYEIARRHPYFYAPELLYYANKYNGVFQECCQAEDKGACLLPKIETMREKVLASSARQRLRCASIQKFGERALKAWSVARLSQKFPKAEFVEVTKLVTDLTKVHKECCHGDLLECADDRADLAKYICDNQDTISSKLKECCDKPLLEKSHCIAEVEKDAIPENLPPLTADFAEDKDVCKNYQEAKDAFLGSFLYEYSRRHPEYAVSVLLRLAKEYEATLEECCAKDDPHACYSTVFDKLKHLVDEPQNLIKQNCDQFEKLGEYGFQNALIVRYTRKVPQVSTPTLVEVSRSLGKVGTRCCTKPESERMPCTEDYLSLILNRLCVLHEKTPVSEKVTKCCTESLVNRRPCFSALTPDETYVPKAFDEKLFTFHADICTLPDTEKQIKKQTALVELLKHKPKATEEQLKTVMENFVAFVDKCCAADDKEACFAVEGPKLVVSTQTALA
# [1] = probe aXIP binding to arrayed compounds – biochemical, NeuroSMM set, 635/667 nm fluorescence, primary screen (AID 1119); details: small-molecule microarray, higher = more signal, called active from +8 up or from −8 down;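 further: probe is the protein aXip251-270 applied at 1 µg/mL to compound-printed slides; binding of probe to printed compounds measured as 667 nm fluorescence plus signal to noise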
# [2] = probe aNOTCH3 binding on compound microarray – biochemical, small-molecule microarray, 635/667 nm fluorescence, primary screen (AID 1120); details: higher = more signal;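 further: probe is a biotin-tagged antibody raised against NOTCH3 rather than NOTCH3 protein; score merges spot fluorescence near 667 nm with spot signal to noise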
# [3] = probe aNOTCH2 binding on compound microarray – biochemical, small-molecule microarray, 635/667 nm fluorescence, primary screen (AID 1121); details: higher = more signal;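 further: score merges feature fluorescence read at 667 nm with its signal to noise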
# [4] = target: Carbonic anhydrase 2 (Homo sapiens) (UniProt P00918); test: compounds binding carbonic anhydrase 2 – biochemical, small-molecule microarray, Alexa647-labelled CAII, profiling panel (AID 1122); details: CAII-A647 binding fluorescence, higher = more signal
# [5] = COS7 lysate on small-molecule microarray, probe aHis, 635 nm (AID 1123); details: COS7 cell lysate, fluorescence, higher = more signal;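 further: z-score combines 667nm fluorescence intensity with signal-to-noise per printed compound spot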
# [6] = probe aLAP1 signal on lysate-treated microarray – cell lysate, small-molecule microarray, COS7 lysate, primary screen (AID 1124); details: probe aLAP1, fluorescence, higher = more signal;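 further: lysate comes from COS7 cells expressing LAP1 and is applied at 0.3 µg/mL; score merges spot fluorescence near 667 nm with signal-to-noise over triplicate slides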
# Sam68 (KHDRBS1) = test: compounds binding KHDRBS1 protein – biochemical, small-molecule microarray, 635 nm fluorescence, primary screen (AID 1125); details: higher = more signal;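 further: score merges 667 nm channel intensity with signal to noise over triplicate slides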
# [7] = tested on: Chordin-like protein 2 (CHRDL2); test: compounds binding chordin-like 2 – biochemical, small-molecule microarray, 635 nm fluorescence, primary screen (AID 1126); details: fluorescence 635 nm, higher = more signal;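 further: printed compound slides probed with Chrdl2 protein at 4 µg/mL for 1 h at 4 C; score merges 667 nm emission intensity with signal to noise over three replicate slides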
# [8] = target: Concanavalin-A (Canavalia ensiformis) (UniProt P02866); test: compounds binding concanavalin A lectin – biochemical, small-molecule microarray, Alexa647 label, 635 nm, artefact control for SMM control protein annotation, primary screen (AID 1127); details: ConA-A647 binding fluorescence, higher = more signal;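 further: z combines 667 nm emission intensity with signal-to-noise across three replicate slides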
# Concanavalin-A (Canavalia ensiformis), sequence (P02866 whole entry, looked up): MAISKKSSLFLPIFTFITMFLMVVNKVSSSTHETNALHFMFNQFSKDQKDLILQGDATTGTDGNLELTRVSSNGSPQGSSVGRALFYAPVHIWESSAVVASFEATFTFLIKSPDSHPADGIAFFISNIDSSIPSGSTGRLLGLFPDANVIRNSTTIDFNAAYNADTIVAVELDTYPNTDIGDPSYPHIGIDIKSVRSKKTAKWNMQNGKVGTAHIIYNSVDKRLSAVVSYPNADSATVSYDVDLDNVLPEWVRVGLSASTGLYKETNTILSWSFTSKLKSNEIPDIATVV
# [9] = compounds binding Alexa647 anti-His antibody – biochemical, small-molecule microarray, 635 nm fluorescence, artefact control for SMM control protein annotation, primary screen (AID 1128); details: higher = more signal;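 further: score merges feature fluorescence with signal-to-noise for each printed compound spot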
# [10] = tested on: Human papillomavirus type 1a E7 protein (residues 1-88); test: HPV1a E7 small-molecule binders, primary screen, biochemical, small-molecule microarray, residues 1-88, 635 nm (AID 1129); details: small-molecule microarray binding, fluorescence 635 nm; higher = more signal
# [11] = target: Focal adhesion kinase 1 (Homo sapiens) (UniProt Q05397); test: PTK2 protein binding on printed compound slides – biochemical, small-molecule microarray, 635/667 nm fluorescence, BSA, DTT, primary screen (AID 1130); details: 635 nm fluorescence, higher = more signal;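 further: composite of spot emission at 667 nm and signal to noise over triplicate slides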
# Focal adhesion kinase 1 (Homo sapiens), sequence (Q05397 whole entry, looked up): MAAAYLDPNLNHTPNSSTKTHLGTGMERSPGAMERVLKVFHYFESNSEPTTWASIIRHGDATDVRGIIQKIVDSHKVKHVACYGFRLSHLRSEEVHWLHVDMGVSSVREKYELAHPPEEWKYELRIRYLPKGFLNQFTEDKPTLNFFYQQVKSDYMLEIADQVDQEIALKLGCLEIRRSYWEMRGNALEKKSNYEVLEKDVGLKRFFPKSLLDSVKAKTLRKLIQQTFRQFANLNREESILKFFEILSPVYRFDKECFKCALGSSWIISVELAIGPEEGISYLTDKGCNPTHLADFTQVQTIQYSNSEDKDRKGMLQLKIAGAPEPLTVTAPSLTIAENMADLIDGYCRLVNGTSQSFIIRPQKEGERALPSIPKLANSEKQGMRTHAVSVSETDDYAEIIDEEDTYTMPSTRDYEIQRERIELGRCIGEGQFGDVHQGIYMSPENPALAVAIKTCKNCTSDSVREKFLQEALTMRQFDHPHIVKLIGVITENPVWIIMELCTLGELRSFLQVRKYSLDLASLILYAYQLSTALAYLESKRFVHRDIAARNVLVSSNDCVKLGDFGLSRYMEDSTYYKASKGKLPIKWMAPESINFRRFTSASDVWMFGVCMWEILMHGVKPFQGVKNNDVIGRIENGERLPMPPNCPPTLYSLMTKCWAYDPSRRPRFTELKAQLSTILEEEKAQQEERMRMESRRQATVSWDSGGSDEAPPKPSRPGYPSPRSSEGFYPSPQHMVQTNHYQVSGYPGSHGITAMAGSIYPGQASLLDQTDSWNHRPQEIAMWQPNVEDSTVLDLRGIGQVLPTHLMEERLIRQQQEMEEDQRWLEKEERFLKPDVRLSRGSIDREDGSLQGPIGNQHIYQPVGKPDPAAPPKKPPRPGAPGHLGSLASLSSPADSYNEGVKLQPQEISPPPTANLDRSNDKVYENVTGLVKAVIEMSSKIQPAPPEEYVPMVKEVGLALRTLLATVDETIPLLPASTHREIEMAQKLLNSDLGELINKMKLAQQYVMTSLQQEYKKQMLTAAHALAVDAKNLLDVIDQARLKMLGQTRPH
# [12] = tested on: Fibrinogen (Alexa647-labelled); test: Alexa647-fibrinogen binding to printed small molecules – biochemical, small-molecule microarray, 635/667 nm fluorescence, artefact control for SMM control-protein annotation, profiling panel (AID 1131); details: fibrinogen-A647 binding fluorescence, higher = more signal;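 further: z-score merges 667 nm fluorescence with per-spot signal-to-noise over triplicate slides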
# [13] = target: Follistatin (Homo sapiens) (UniProt P19883); test: FST protein binding to printed compounds – biochemical, small-molecule microarray, 635/667 nm fluorescence, primary screen (AID 1132); details: 635 nm fluorescence, higher = more signal
# Follistatin (Homo sapiens), sequence (P19883 whole entry, looked up): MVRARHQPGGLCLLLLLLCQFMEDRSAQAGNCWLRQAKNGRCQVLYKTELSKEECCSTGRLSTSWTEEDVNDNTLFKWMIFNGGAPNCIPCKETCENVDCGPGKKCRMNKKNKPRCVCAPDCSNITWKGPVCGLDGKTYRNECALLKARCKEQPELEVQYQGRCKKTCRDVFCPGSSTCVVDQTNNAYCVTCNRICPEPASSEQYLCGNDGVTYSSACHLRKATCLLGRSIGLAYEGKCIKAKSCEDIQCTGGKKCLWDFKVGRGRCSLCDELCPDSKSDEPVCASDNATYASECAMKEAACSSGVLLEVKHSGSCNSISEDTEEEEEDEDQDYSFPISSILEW
# [14] = target: Fibroblast growth factor 2 (Homo sapiens) (UniProt P09038); test: basic fibroblast growth factor binding to printed compounds – biochemical, small-molecule microarray, 635/667 nm fluorescence, primary screen (AID 1133); details: FGF2, fluorescence 635/667, higher = more signal
# Fibroblast growth factor 2 (Homo sapiens), sequence (P09038 whole entry, looked up): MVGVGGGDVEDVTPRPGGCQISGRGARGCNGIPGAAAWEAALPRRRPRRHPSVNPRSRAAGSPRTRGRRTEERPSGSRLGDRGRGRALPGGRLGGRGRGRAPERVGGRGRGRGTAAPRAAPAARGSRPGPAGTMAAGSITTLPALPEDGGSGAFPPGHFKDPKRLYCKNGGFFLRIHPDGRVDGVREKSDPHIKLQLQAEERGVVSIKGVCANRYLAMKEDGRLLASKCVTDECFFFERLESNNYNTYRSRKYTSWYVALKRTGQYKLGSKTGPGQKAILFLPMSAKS
# [15] = JC-1 mitochondrial potential readout, lung cancer cells – cell-based, A549, JC-1 fluorescence, basal, 24 h, 100 nL, profiling panel (AID 1138); details: higher = more signal;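 further: A549 lung adenocarcinoma cells under basal conditions with no added stimulus; test concentration not given here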
# Lefty1 = Lefty1 protein binding to printed compounds – biochemical, small-molecule microarray, 635/667 nm fluorescence, primary screen (AID 1139); details: fluorescence 635/667, higher = more signal
# [16] = tested on: wheat germ agglutinin (Triticum aestivum), Alexa647-labelled; test: Alexa647-WGA lectin binding to printed small molecules – biochemical, small-molecule microarray, 635/667 nm fluorescence, artefact control for SMM control-protein annotation, profiling panel (AID 1140); details: WGA-A647 binding, 635 nm fluorescence, higher = more signal;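 further: score merges 667 nm feature emission with signal to noise over triplicate slides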
# [17] = target: Luciferin 4-monooxygenase (Photinus pyralis) (UniProt P08659); test: inhibition of purified Photinus pyralis luciferase – biochemical, luminescence, purified enzyme, 2006 set, primary screen (AID 1141); details: purified firefly luciferase, SteadyGlo luminescence, 30 min; higher = more signal, called active from +8 up or from −8 down;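 further: cell-free assay with purified firefly luciferase at 100 ng per well in PBS; test concentration not given here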
# Luciferin 4-monooxygenase (Photinus pyralis), sequence (P08659 whole entry, looked up): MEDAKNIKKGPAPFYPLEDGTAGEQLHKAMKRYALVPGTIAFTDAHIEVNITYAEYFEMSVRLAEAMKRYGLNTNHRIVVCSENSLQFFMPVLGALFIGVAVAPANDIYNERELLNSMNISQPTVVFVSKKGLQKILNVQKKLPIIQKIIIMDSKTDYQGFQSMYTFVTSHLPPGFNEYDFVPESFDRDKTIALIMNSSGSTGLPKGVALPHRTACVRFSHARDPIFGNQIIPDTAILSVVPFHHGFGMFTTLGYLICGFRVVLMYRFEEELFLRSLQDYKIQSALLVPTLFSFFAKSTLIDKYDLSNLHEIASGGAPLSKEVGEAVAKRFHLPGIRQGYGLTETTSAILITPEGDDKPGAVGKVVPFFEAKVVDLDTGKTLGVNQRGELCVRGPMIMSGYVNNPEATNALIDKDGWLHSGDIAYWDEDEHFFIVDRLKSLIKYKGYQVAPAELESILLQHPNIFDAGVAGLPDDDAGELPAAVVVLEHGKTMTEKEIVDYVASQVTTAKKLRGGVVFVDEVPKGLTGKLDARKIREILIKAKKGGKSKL
SMILES,composite z-score (Albumin (Bos taurus)),composite Z-score [1],composite z-score [2],composite z-score [3],composite z-score [4],composite z-score [5],composite z-score [6],composite z-score (Sam68 (KHDRBS1)),composite z-score [7],composite z-score [8],composite z-score [9],composite z-score [10],composite z-score [11],composite z-score [12],composite z-score [13],composite z-score [14],z-score [15],composite z-score (Lefty1),composite z-score [16],z-score [17]
COc1cc2c(cc1OC)CN(C(=O)[C@H]1[C@@H]3C(=O)O[C@@H](c4ccccc4)[C@@H](c4ccccc4)N3[C@@H](c3ccc(OCCO)cc3)[C@]13C(=O)Nc1ccc(C#CC4(O)CCCCCC4)cc13)CC2,0.822,-0.195 (inactive),-0.337,-0.126,0.619,1.52,0.491,1.29,0.739,1.18,1.91,1.21,-0.109,0.819,1.46,1.38,-1.42,1.35,1.18,-1.15 (inactive)
CN(C)CCCNC(=O)[C@@H]1c2ccccc2C(=O)N(CC23CC4CC(CC(C4)C2)C3)[C@H]1c1ccc(CO)cc1,0.821,2.01 (inactive),-0.001,-0.0984,0.344,2.62,2.1,1.3,0.452,1.18,2.44,1.27,0.0169,0.954,1.21,0.788,1.36,1.26,0.665,0.717 (inactive)
COc1cc(CO)cc(I)c1O[C@H]1C=C(C(=O)NCCO)C[C@@H](N(Cc2ccc(F)cc2)C(=O)C2CCCO2)[C@@H]1O (stereo not given in full),-0.53,-0.77 (inactive),-0.154,-0.0781,-0.124,-0.248,-0.144,0.0803,0.325,-0.422,0.608,0.317,0.079,0.247,0.34,0.47,1.46,-0.0522,0.517,-0.951 (inactive)
CCOC(=O)[C@H]1C/C=C/C[C@H](C(=O)OCC)C(=O)O[C@H]2[C@@H](OC)O[C@H](CO)[C@@H](OC(=O)Nc3ccc(OC)cc3)[C@@H]2OC1=O,0.441,0.937 (inactive),0.292,0.0196,0.475,0.984,1.16,1.32,0.37,0.92,1.96,1.16,0.768,0.369,1.16,0.741,2.61,0.636,0.648,-2.06 (inactive)
CCCCN1CC=CC23O[C@@H]4C=CCOC(=O)[C@@H]4[C@H]2C(=O)N(CCCO)[C@@H]3C1=O (stereo not given in full),0.335,0.064 (inactive),-0.321,-0.179,0.868,0.726,0.95,0.237,-0.565,-0.926,0.56,-0.518,-0.609,-1.28,-1.45,-0.682,-1.08,-0.199,-0.929,-0.135 (inactive)
COCC(=C=CC[C@H](O)c1ccc(OCCO)cc1)C[C@H](O)COCc1ccccc1,0.589,0.0082 (inactive),-0.123,-0.14,0.561,1.07,0.476,0.703,0.538,0.654,1.35,0.887,0.453,0.31,1.21,0.372,0.743,0.722,0.624,-0.627 (inactive)
Cc1ccc(S[C@]2(C(=O)NC(C)C)CC(=O)N(C3Cc4ccccc4C3)[C@@H]2c2ccc(CO)cc2I)cc1,-0.25,0.0777 (inactive),-0.641,-0.359,0.825,3.04,0.387,0.318,0.02,-0.181,-0.641,-0.597,-0.602,-0.779,-0.172,0.188,1.37,-2.2,-0.412,0.507 (inactive)
O=C1c2ccccc2[C@](Cc2ccccc2I)(C(=O)NCc2ccccc2)[C@H](c2ccc(CO)cc2)N1C1CCCCC1,0.861,0.534 (inactive),0.16,-0.0997,0.601,1.21,0.576,1.12,0.271,1.23,2.68,1.2,0.699,0.945,1.54,1.93,-0.0853,1.42,1.04,-0.0828 (inactive)
C=CC1c2cc(O)c(OC)cc2CCN1Cc1sc2ccccc2c1Cl (stereo not given),0.854,-0.967 (inactive),0.177,-0.0772,0.79,1.46,0.381,0.807,0.575,0.859,0.13,0.696,-0.025,0.863,1.28,-0.416,-0.68,0.188,0.983,-0.707 (inactive)
C=C(CCCC)/C(=C/C[C@@H](OC(C)=O)c1ccc(CO)o1)c1cc(C(=O)OC)ccc1OC,0.557,0.378 (inactive),-0.0195,-0.0741,0.57,0.69,0.557,1.29,0.182,0.851,0.746,0.961,0.506,0.715,1.33,1.17,0.522,1.22,0.454,-2.87 (inactive)
C=C(/C(=C/C[C@@H](OC(=O)c1ccncc1)c1ccc(OCCO)cc1)c1cc(C(=O)OC)ccc1OC)C(C)C,0.277,0.443 (inactive),0.157,-0.124,0.269,1.06,-0.017,1.14,-0.0737,0.695,0.217,1.19,-0.4,0.135,0.623,0.417,0.628,0.632,0.592,-0.467 (inactive)
COC(=O)[C@@]1(Cc2ccc(OC)cc2)[C@H]2c3cc(C(=O)N(C)C)n(CCc4c[nH]c5ccc(O)cc45)c3C[C@H]2CN1C(=O)c1ccccc1,0.932,0.258 (inactive),0.403,0.357,0.745,2.88,1.27,1.34,0.121,1.17,0.548,1.21,1.36,0.979,1.01,-0.218,0.74,-0.737,1.28,1.18 (inactive)
O=C1OCC=C[C@H]2OC34C=CCN(c5ccc(Cl)cc5)C(=O)[C@H]3N(CCCCCO)C(=O)[C@@H]4[C@@H]12 (stereo not given in full),0.387,0.0583 (inactive),-0.42,-0.168,0.807,-0.347,0.406,-1.56,-0.971,-0.893,3.93,-0.434,0.0336,-0.825,-1.03,-0.994,0.731,-1.52,-0.519,-0.232 (inactive)
C=CCOC(=O)[C@H]1[C@@H]2C(=O)O[C@@H](c3ccccc3)[C@@H](c3ccccc3)N2[C@@H](c2ccc(OCCOC(=O)[C@H]3C[C@H]4C(=O)N[C@@H](Cc5ccccc5)C(=O)N4[C@H]3c3cccc(OCCO)c3)cc2)[C@]12C(=O)Nc1ccc(I)cc12,-0.291,1.02 (inactive),0.071,-0.117,0.487,-0.0456,0.335,1.28,1.25,1.12,2.34,1.16,0.41,0.948,1.2,1.71,-1.41,1.35,0.324,-0.65 (inactive)
CC(C)N1C(=O)[C@@]2(c3ccc([N+](=O)[O-])cc3)CC(=O)N(C3CCCCC3)[C@@H]2c2ccc(CO)cc21,-0.545,0.633 (inactive),-0.215,-0.12,0.222,-0.0857,0.398,0.123,0.208,0.684,0.111,-0.695,-0.0713,-0.387,1.03,0.356,-0.24,0.297,-0.246,1.1 (inactive)
COc1ccc(C(O)C2C=CC3C(=O)N(C)C(=O)C3N2N2CCCCC2)cc1 (stereo not given),0.999,0.0811 (inactive),0.272,0.233,0.761,2.14,0.986,1.1,0.248,1.11,2.56,1.23,0.656,0.96,0.299,-0.19,0.406,-0.523,1.29,-1.08 (inactive)
CCCC=C(CCC)[C@@H](NP(=O)(c1ccccc1)c1ccccc1)c1ccc(C(F)(F)F)cc1,0.179,-0.349 (inactive),0.26,0.0684,-0.0457,0.442,0.207,1.14,-0.13,-0.482,0.74,0.811,0.666,0.47,-0.683,-0.265,0.365,0.57,0.255,2.55 (inactive)
O=C1c2ccccc2[C@](Cc2ccccc2I)(C(=O)NCCN2CCOCC2)[C@H](c2ccc(CO)cc2)N1Cc1ccccc1,0.673,-0.52 (inactive),0.533,-0.0468,0.377,1.28,0.369,1.3,0.286,1.12,0.0765,1.2,0.964,0.598,1.26,0.146,0.803,0.98,0.458,-0.0588 (inactive)
C[C@H]1C2=C3C(CC[C@H]4C(OCc5ccc(F)cc5C(F)(F)F)OC[C@](C)([C@@H]34)N(C(=O)OC(C)(C)C)C2)C2COC(=O)OCC21 (stereo not given in full),0.963,-0.0452 (inactive),0.242,0.183,0.754,2.93,0.399,1.31,-1.67,1.1,2.42,1.16,1.46,0.96,0.856,-1.5,1.75,-0.225,0.792,1.85 (inactive)
O=C1NCC(=O)N2[C@@H]1C[C@@H](C(=O)O)[C@H]2c1ccc(O)cc1,-0.575,-0.0127 (inactive),0.0397,-0.14,0.165,2.25,0.0452,1.31,1.48,1.07,3.15,1.19,0.278,0.8,1.38,1.9,0.563,1.56,0.255,-0.504 (inactive)

# From PubChem BioAssay
